This is a sample that favours compounds with a hit; in the whole collection about 0.83% have one here.
S1P4 agonist: S1P4 receptor agonists, primary screen, cell-based; AID 1509, 2009; S1P4-expressing cell line, agonist reporter assay; activation, % at 4.98 µM; 220,000 tested, 0.35% active; Sphingosine 1-phosphate receptor 4 (Homo sapiens), O95977; in the data active means activation above about 11%;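 further: 0% = DMSO vehicle and 100% = reference agonist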
Target sequence (O95977 whole entry, looked up): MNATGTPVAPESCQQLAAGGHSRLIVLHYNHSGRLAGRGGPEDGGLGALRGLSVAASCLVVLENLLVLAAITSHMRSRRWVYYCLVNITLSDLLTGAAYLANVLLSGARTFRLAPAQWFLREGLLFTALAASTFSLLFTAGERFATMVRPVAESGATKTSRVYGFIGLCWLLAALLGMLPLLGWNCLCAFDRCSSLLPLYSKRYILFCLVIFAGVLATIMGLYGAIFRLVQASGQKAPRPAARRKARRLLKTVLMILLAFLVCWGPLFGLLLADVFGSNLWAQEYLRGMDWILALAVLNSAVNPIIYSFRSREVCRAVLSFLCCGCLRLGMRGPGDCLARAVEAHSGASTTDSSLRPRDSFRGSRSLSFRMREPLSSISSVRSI
Hsp70 activator: Hsp70 transcriptional activators, primary screen, cell-based, HeLa, Hsp70 promoter luciferase, luminescence, 10 µM; HeLa Hsp70 promoter luciferase reporter; scaled: vehicle 0, proteasome-inhibitor control 100%; activation, % at 10 µM; 200,000 tested, 0.04% active; AID 1203, 2008;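 active means activation above the mean across all tested compounds plus 3 SD, cutoff set per campaign, cut at about 5.5% in these data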;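 further: 100% = MG132 at 30 µM as the positive control and 0% = DMSO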
S1P3 antag-1: S1P3 receptor antagonists, primary screen, cell-based; Sphingosine 1-phosphate receptor 3 (Homo sapiens), Q99500; 170,000 tested, 0.27% active; AID 485, 2006; inhibition, % at 4.98 µM; CHO S1P3 NFAT-BLA reporter, FRET fluorescence, antagonist mode;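 active means inhibition above the plate cutoff, the mean inhibition of test wells on that plate plus 3 SD, cut at about 28% in these data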;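 further: cells challenged with S1P at its EC80 of 0.8 µM; blue over green emission ratio from cleaved BLA substrate after 4 h stimulation; 0% = S1P-stimulated wells and 100% = unstimulated DMSO-only wells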
S1P4 antagonist: S1P4 receptor antagonists, primary screen, cell-based; 220,000 tested, 0.26% active; Sphingosine 1-phosphate receptor 4 (Homo sapiens), O95977; inhibition, % at 4.98 µM; S1P4-expressing cells, antagonist mode, reporter read-out; in the data active means inhibition above about 29%;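 further: 0% = wells stimulated with agonist and 100% = vehicle wells without agonist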
Pf gamet viab: late stage P. falciparum gametocyte viability inhibitors, primary screen, ATP luminescence, HTS. P. falciparum stage V gametocytes, 24 h. inhibition, % at 10.9 µM. 150,000 tested, 0.065% active. AID 743093, 2013;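 active means inhibition above the mean plus 3 SD of compounds within the control limits, set per campaign, cut at about 38% in these data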;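 further: 0% = DMSO wells and 100% = medium only without gametocytes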
S1P3 antag-2: S1P3 receptor antagonists, retest, confirmation, cell-based. 240 tested, 30% active. inhibition, % at 4.98 µM. CHO S1P3 NFAT-BLA reporter, FRET, antagonist mode. shares compounds with S1P3 antag-1. AID 1429, 2008;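 active means inhibition above the hit threshold that was computed for the earlier primary screen, cut at about 30% in these data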;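 further: 0% = S1P-stimulated wells and 100% = unstimulated DMSO-only wells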
An asterisk follows results filed as active; · = not tested or not shown.

SMILES | S1P4 agonist | Hsp70 activator | S1P3 antag-1 | S1P4 antagonist | Pf gamet viab | S1P3 antag-2
COc1ccc(-n2c(C)nc3sc4c(c3c2=O)CCC4)cc1 | -0.6 | 0.0 | 103.5* | 5.3 | 18.7 | -8.7
Cc1cc(C)c2nc(-c3ccccn3)cc(C(=O)Nc3cc(C)on3)c2c1 | 2.0 | 0.1 | 54.1* | -1.3 | -17.3 | ·
CCN(CC)c1ccc2cc(-c3nc(-c4ccc(OC)cc4)cs3)c(=O)oc2c1 | 2.4 | -0.2 | 42.2* | 6.1 | -30.0 | 97.1*
CCN1/C(=C/c2ccc3cc(C)ccc3[n+]2CC)Sc2ccccc21 | -1.8 | 0.7 | 32.6* | -34.1 | 5.2 | 33.6*
Cc1ccc(NC(=O)c2sc(=S)n(-c3cc(C)ccc3F)c2N)cc1 | -2.8 | 0.0 | 29.6* | -7.8 | 26.7 | 6.2
CC(C)S(=O)(=O)N1CCCC(C(=O)c2cccc(Cl)c2)C1 (configuration not stated) | 0.3 | -0.3 | 5.0 | -6.0 | 0.0 | ·
CCOC(=O)C(C)Oc1cccc2c(=O)n(CC(=O)NCc3ccc(F)cc3)ccc12 (configuration not stated) | 1.9 | · | 34.9* | -5.5 | -11.5 | 8.2
CS(=O)(=O)c1ccc(C(=O)Nc2ccc(N3CCOCC3)cc2)c(Cl)c1 | 1.5 | 0.4 | 5.5 | 4.8 | · | ·
O=S(=O)(c1cccs1)N1CCN(CC(O)COc2cccc(Br)c2)CC1 (configuration not stated) | 0.9 | 0.5 | · | 19.9 | -7.9 | ·
Cc1ccc(C)c(S(=O)(=O)N/N=C/c2ccc(N3CCOCC3)cc2)c1 | 0.6 | · | 30.0* | -7.6 | -8.7 | -9.0
CC1CC(C)CN(c2nc3c(c(=O)[nH]c(=O)n3C)n2CCSc2nc3ccccc3o2)C1 (configuration not stated) | · | · | -2.5 | · | · | ·
COC(=O)NCC(c1cccnc1)N1CCN(c2ccccc2OC)CC1 (configuration not stated) | -0.8 | -0.4 | -1.4 | -0.9 | · | ·
O=C1c2cccc3c([N+](=O)[O-])ccc(c23)C(=O)N1CCc1ccccn1 | -1.6 | · | -1.9 | -7.9 | -32.4 | ·
O=C1c2cccc3c(N4CCCCC4)ccc(c23)C(=O)N1c1cccc(O)c1 | 1.3 | 0.0 | 51.1* | 18.6 | 13.0 | 45.0*
CCOc1ccc(C(=O)NCC(=O)N2CCc3ccccc3C2)cc1OCC | 0.3 | -0.4 | -28.3 | -8.0 | -20.3 | ·
O=c1[nH]cnc(O)c1C(c1ccc([N+](=O)[O-])cc1)c1c(O)nc[nH]c1=O | · | · | · | · | -6.8 | ·
COC(=O)c1ccc(N2CCN(C(=O)c3ccccc3)CC2)c(NC(C)=O)c1 | 0.6 | 0.0 | 40.2* | -24.3 | -7.9 | -10.7
CC(C)NC(=S)N/N=C/c1ccc(N2CCOCC2)cc1 | -0.9 | -0.1 | 3.3 | -9.1 | · | ·
CC(C)CN(CC(C)C)c1nc(N)c(C#N)c(CC#N)c1C#N | 0.7 | 0.0 | 94.3* | 8.8 | · | ·
CC(CC(=O)N1CCN(c2ccc(C(F)(F)F)cn2)CC1)n1ccnc1 (configuration not stated) | -1.3 | -0.2 | 36.3* | -6.8 | -2.1 | -15.3
OCCC1CN(Cc2ccon2)CCN1CCc1ccccc1 (configuration not stated) | 0.8 | 0.0 | 0.0 | -1.6 | -16.2 | ·
CCOC(=O)CSC1=Nc2ccccc2C2=NC(CC(=O)NCc3ccc4c(c3)OCO4)C(=O)N12 (configuration not stated) | 72.4* | 0.1 | 3.7 | 10.5 | -8.6 | ·
CCOc1cccc(=O)c2c(C)n(C)c(C)c12 | 0.8 | -0.1 | -15.8 | -4.2 | 3.0 | ·
CC1CCCN(CC(O)CN)C1 (configuration not stated) | 2.4 | -0.1 | · | -3.3 | 47.1* | ·
COc1ccc(NS(=O)(=O)c2cccc(-c3nnc4n3CCCCC4)c2)cc1 | 0.2 | 0.6 | · | -8.1 | · | ·
SMILES | S1P4 agonist | Hsp70 activator | S1P3 antag-1 | S1P4 antagonist | Pf gamet viab | S1P3 antag-2
O=C(Oc1ccc2[nH]cc(CCN3C(=O)c4ccccc4C3=O)c2c1)c1ccco1 | -4.1 | -0.3 | 1.2 | -8.4 | 19.5 | ·
Nc1nnc(CCS(=O)(=O)c2cc(Cl)ccc2Cl)s1 | 0.6 | 0.0 | 76.7* | -16.4 | · | ·
CC(C)(C)c1nc2scc(-c3ccc(Br)cc3)c2c(=O)o1 | 1.4 | -0.2 | 28.5* | 3.3 | · | -7.0
Cc1ccc(OCCn2cc(C=O)c3ccccc32)cc1 | · | · | · | · | -28.5 | ·
O=C(O)c1cccc(N/N=C/C2=C(Cl)c3cc(Cl)ccc3SC2)c1 | 0.0 | -0.1 | -9.2 | 0.9 | -5.2 | ·
Cc1nc(C(C)NC(=O)CCc2nnc(-c3ccsc3)o2)cs1 (configuration not stated) | 1.1 | -0.2 | 37.8* | 0.3 | 7.7 | -8.4
CCN1/C(=C/c2ccc3cc(C)ccc3[n+]2CC)Sc2cc(C)c(C)cc21 | -2.2 | -0.3 | 30.6* | 1.2 | 0.8 | 21.1
COc1cccc(NC(=O)c2ccc3nc(C)sc3c2)c1 | · | · | · | · | -4.5 | ·
CCCn1c(C)cc(/C=C(\C#N)C(=O)OCC(=O)Nc2ccc(OC)c(Cl)c2)c1C | 3.0 | -0.3 | 92.1* | -13.8 | 9.5 | -15.6
COc1cccc2sc(Nc3nc(-c4ccncc4)cs3)nc12 | 2.1 | -0.1 | -6.9 | 5.2 | 49.8* | ·
Cc1nc2ccc(NC(=O)c3cc([N+](=O)[O-])cc([N+](=O)[O-])c3Cl)cc2s1 | 6.0 | -0.2 | -0.9 | 66.1* | · | ·
O=C(NCc1ccc(F)cc1)C1CCN(C(=O)NCc2ccccc2)CC1 | -3.2 | -0.3 | 6.4 | 6.6 | -17.1 | ·
O=c1c2[nH]c3ccc(Br)cc3c2ncn1Cc1ccncc1 | -1.6 | · | 1.4 | -4.3 | · | ·
C=CCN1C(=O)C(CC(=O)Nc2ccc(OCCC)cc2)N(CCCN2CCN(Cc3ccccc3)CC2)C1=S (configuration not stated) | -1.3 | -0.2 | 38.4* | -3.0 | -12.3 | -0.5
CN(C)CCCN1C(=O)c2cccc3c([N+](=O)[O-])ccc(c23)C1=O | 3.5 | 0.8 | 33.1* | 91.7* | 10.5 | -0.3
COc1ccc(Br)cc1/C=C/C(=O)Nc1c(C)cccc1C | 0.6 | 0.1 | · | 95.5* | · | ·
FC(F)(F)c1cccc(-c2nn[nH]n2)c1 | -2.3 | 0.1 | -10.2 | 20.5 | 11.5 | ·
O=C(Nc1ccccc1)N1CCN(S(=O)(=O)c2ccccc2)CC1 | 1.6 | 1.1 | -8.8 | -18.9 | 9.5 | ·
N#CC(C#N)=C1C=CC=CN1/C(=C\c1ccco1)C(=O)c1ccc(Br)cc1 | 1.7 | 0.2 | 3.2 | 9.2 | 7.5 | ·
CCN(CC)c1ccc(NC(=O)c2ccccc2)cc1S(=O)(=O)Nc1ccccc1OC | 1.1 | -0.4 | 16.2 | -6.1 | · | ·

Assay outcomes deposited in PubChem by The Scripps Research Institute Molecular Screening Center.
